Results on six compounds are retold here after PubChem BioAssay (NCATS).

SMILES strings stand for the structures. Where “and” joins values, the source holds several entries; their conditions need not be identical. Equal values may be shown once. Records with an inconclusive call do not appear. Calls of active or inactive are those of the source. Calls follow the shape of the dose curve; as a rule, active = well fitted curve in the direction sought with a large enough effect; inconclusive = small, poorly fitted or top-dose-only effect, or another doubt; inactive = no such curve, though single readings can be large; an effect the other way counts as inactive or inconclusive.

For one assay, the system named is MCC-13. The assay is described as follows: qHTS assay to identify novel small-molecules to repurpose for Merkel cell carcinoma treatment (AID 1296009). Also: nearly all actives have a fitted effect of over 60% in size. As to conditions: MCC and control cell lines, CellTiter-Glo viability, 72 h; series mostly up to 46 µM. The gist of the method:
(§1)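 Cell viability measured by CellTiter-Glo following 72 hr compound treatment at 37 degree celsius, with NPC and MIPE libraries tested in 8- and 11-point concentration series.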

Another assay deals with MCC-26. The assay is described as above. The following applies: MCC and control cell lines, CellTiter-Glo viability, 72 h; series mostly up to 46 µM. The gist of the method: as §1
Another assay concerns MKL-1. The assay is described as above. The following applies: MCC and control cell lines, CellTiter-Glo viability, 72 h; series mostly up to 46 µM. The essentials:
as §1

The subject of another assay is MKL-2. The description is as above. The following applies: MCC and control cell lines, CellTiter-Glo viability, 72 h; series mostly up to 46 µM. The essentials: as §1
For another assay, the system named is UISO. The assay is described as above. As to conditions: MCC and control cell lines, CellTiter-Glo viability, 72 h; series mostly up to 46 µM. The gist of the method: as §1
The test system of the next assay is WaGa. Described as above. The following applies: MCC and control cell lines, CellTiter-Glo viability, 72 h; series mostly up to 46 µM. The essentials:
as §1

In the next assay the test system is C33A. The assay is described as follows: Primary qHTS to identify gynecologic anti-cancer compounds using libraries of approved drugs and bioactive compounds (AID 1345084). Also: nearly all actives have a fitted effect of over 55% in size. The following applies: Gynecologic cancer cell panel viability, ATPlite luminescence, 48 h; series mostly up to 57.5 µM. The gist of the method: (§2)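 Luminescence from the ATPlite ATP-monitoring reagent indicates viable cell number; lower signal means cytotoxicity. Cells received compound 16 h after seeding and were exposed for 48 h across five concentrations.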

The next assay relates to CAOV3. The description is as above. The following applies: Gynecologic cancer cell panel viability, ATPlite luminescence, 48 h; series mostly up to 57.5 µM. The essentials: as §2
The test system of another assay is CASKI. Described as above. The following applies: Gynecologic cancer cell panel viability, ATPlite luminescence, 48 h; series mostly up to 57.5 µM. The essentials:
as §2

The next assay deals with Es-2. The assay is described as above. As to conditions: Gynecologic cancer cell panel viability, ATPlite luminescence, 48 h; series mostly up to 57.5 µM. The essentials:
as §2

The subject of the next assay is HeLa. The assay is described as above. As to conditions: Gynecologic cancer cell panel viability, ATPlite luminescence, 48 h; series mostly up to 57.5 µM. The gist of the method: as §2
The subject of a further assay is Hek293T. The assay is described as above. The following applies: Gynecologic cancer cell panel viability, ATPlite luminescence, 48 h, control line for the selectivity index; series mostly up to 57.5 µM. The gist of the method: as §2
Another assay relates to JEG-3. The assay is described as above. The following applies: Gynecologic cancer cell panel viability, ATPlite luminescence, 48 h; series mostly up to 57.5 µM. The gist of the method:
as §2

The next assay relates to OV90. The description is as above. The following applies: Gynecologic cancer cell panel viability, ATPlite luminescence, 48 h; series mostly up to 57.5 µM. The gist of the method: as §2
The test system of a further assay is PA-1. The description is as above. As to conditions: Gynecologic cancer cell panel viability, ATPlite luminescence, 48 h; series mostly up to 57.5 µM. The gist of the method:
as §2

Another assay has as its system SKOV3. The assay is described as above. As to conditions: Gynecologic cancer cell panel viability, ATPlite luminescence, 48 h; series mostly up to 57.5 µM. The gist of the method: as §2
The test system of another assay is Tov-21-G. The description is as above. The following applies: Gynecologic cancer cell panel viability, ATPlite luminescence, 48 h; series mostly up to 57.5 µM. The essentials: as §2
The next assay concerns Tov112D. The assay is described as above. The following applies: Gynecologic cancer cell panel viability, ATPlite luminescence, 48 h; series mostly up to 57.5 µM. The essentials:
as §2

Assay [1] is described as follows: Drug repurposing screens with cells derived from glioblastoma tumor samples (AID 1345199). Also: nearly all actives have a fitted effect of over 40% in size. Also: potency is read from the fitted curve at half-maximal effect. As to conditions: GBM patient neurospheres viability, ATP luminescence, 48 h. The essentials: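 Primary testing used CD133+ neurospheres from four GBM patients, seven concentrations, 48 h exposure and ATP-based viability; confirmation added three slower-growing patient lines.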

The test system of the next assay is NIH3T3. The assay is described as follows: qHTS assay to identify novel small-molecules to repurpose for Merkel cell carcinoma treatment (AID 1296009). Also: nearly all actives have a fitted effect of over 60% in size. As to conditions: MCC and control cell lines, CellTiter-Glo viability, 72 h; at 44.8 µM (top of the series) unless noted. The gist of the method: as §1
Where [2] appears, read: at 45.9 µM (top of the series), tumour line B.
[3] abbreviates: at 45.9 µM (top of the series), tumour line D.
Setting [4] is: at 46 µM (top of the series), tumour line A.
[5] abbreviates: at 46.1 µM (top of the series), tumour line C.
% is scaled to controls: 0 for no effect and ±100 for the full control effect.

Take `CCCCc1ncc(/C=C(\Cc2cccs2)C(=O)O)n1Cc1ccc(C(=O)O)cc1`: the Potency entry with MCC-13, in the assay on MCC-26, with MKL-1, in the assay with MKL-2, with UISO and in the assay with WaGa was “inactive” throughout. Also, the Potency entry in the assay on C33A, in the assay on CAOV3, in the assay with CASKI, with Es-2, in the assay on HeLa and with Hek293T was “inactive” each time. Moreover, the Potency entry in the assay on JEG-3, in the assay with OV90, with PA-1, with SKOV3, with Tov-21-G and in the assay on Tov112D was “inactive” throughout.

Take `CCCOC(=O)c1ccccc1`: the Potency result with MCC-13, in the assay with MCC-26, in the assay on MKL-1, with MKL-2, in the assay on UISO and with WaGa was “inactive” throughout. Moreover, the Potency result in the assay with C33A, with CAOV3, in the assay with CASKI, with Es-2, with HeLa and with Hek293T was “inactive” throughout. Moreover, the Potency result in the assay on JEG-3, in the assay on OV90, in the assay on PA-1, in the assay on SKOV3, with Tov-21-G and in the assay with Tov112D was “inactive” in each case. Moreover, the activity, negative = cell killing in assay [1] (setting [2]) was -11.5% (inactive); in [1] (setting [3]), 1.56% (inactive); in assay [1] (setting [4]), -26.7% (inactive); in assay [1] (setting [5]) it was -15.4% (inactive).

In the case of `O=C(O)[C@H](O)c1ccccc1`, the Potency entry in the assay on MCC-13, in the assay with MCC-26, in the assay on MKL-1, in the assay on MKL-2, in the assay with UISO and in the assay on WaGa was “inactive” each time. Moreover, the Potency entry in the assay with C33A, with CASKI, in the assay with Es-2, in the assay on HeLa, with Hek293T and in the assay on JEG-3 was “inactive” throughout. Besides, the Potency result in the assay with OV90, with PA-1, in the assay with SKOV3, with Tov-21-G and with Tov112D was “inactive” throughout. For the same compound, the outcome with NIH3T3 was inactive. For the same compound, the activity, negative = cell killing in assay [1] (setting [2]) was -2.7% (inactive); in assay [1] (setting [3]), 3.57% (inactive); in [1] (setting [5]), 1.65% (inactive).

Turning to `CC1=C(C/C=C(\C)CCC[C@H](C)CCC[C@H](C)CCCC(C)C)C(=O)c2ccccc2C1=O`, the Potency result in the assay with MCC-13, with MCC-26, with MKL-1, in the assay with MKL-2, in the assay with UISO and with WaGa was “inactive” in each case. Moreover, the Potency entry in the assay with C33A, with CAOV3, in the assay with CASKI, in the assay on Es-2, in the assay with HeLa and in the assay with Hek293T was “inactive” each time. Moreover, the Potency entry in the assay with JEG-3, with OV90, in the assay on PA-1, in the assay on SKOV3, in the assay on Tov-21-G and with Tov112D was “inactive” in each case. In addition, the activity, negative = cell killing in [1] (setting [5]) was -10.9% (inactive). Moreover, the Potency in assay [1] (tumour line A) was 11.2 µM (active).

`Cc1cc(CC(=O)O)n(C)c1C(=O)c1ccc(Cl)cc1`: the Potency entry with MCC-13, with MCC-26, with MKL-1, with MKL-2, with UISO and in the assay with WaGa was “inactive” each time. The Potency result in the assay on C33A, with CAOV3, in the assay on CASKI, in the assay with Es-2, in the assay with HeLa and in the assay with Hek293T was “inactive” throughout. For the same compound, the Potency entry in the assay on JEG-3, in the assay on OV90, in the assay with PA-1, with SKOV3, with Tov-21-G and in the assay with Tov112D was “inactive” throughout. The activity, negative = cell killing in [1] (setting [2]) is -19.5% (inactive) and -0.106% (inactive); in [1] (setting [3]), -15.6% (inactive) and -2.2% (inactive); in assay [1] (setting [5]), -19.2% (inactive) and -21.6% (inactive).

As for `CCC(=O)Nc1ccc(O)cc1`, the Potency entry with MCC-13, in the assay with MCC-26, in the assay on MKL-1, in the assay with MKL-2, in the assay with UISO and in the assay with WaGa was “inactive” in each case. Moreover, the Potency result with C33A, in the assay on CAOV3, in the assay with CASKI, in the assay with Es-2, in the assay with HeLa and in the assay on Hek293T was “inactive” each time. Besides, the Potency entry in the assay on JEG-3, with OV90, with PA-1, with SKOV3, in the assay on Tov-21-G and in the assay with Tov112D was “inactive” each time. In addition, the activity, negative = cell killing in assay [1] (setting [2]) is -16% (inactive); in [1] (setting [3]), -0.42% (inactive); in [1] (setting [4]), -15.2% (inactive); in [1] (setting [5]) it was -16.9% (inactive).
